Inconclusive results are not listed. Where a call stands in place of a potency, no number is given. Activity calls are given as the source filed them. Calls come from the whole dose curve; as a rule, active = well fitted inhibition curve with a large enough effect; inconclusive = small, poorly fitted or top-dose-only effect; inactive = flat fitted curve, though single readings scatter.

Results on nine molecules are retold here after PubChem BioAssay (NCATS).

The test is described as follows: P-glycoprotein substrates identified in KB-8-5-11 adenocarcinoma cell line, qHTS therapeutic library screen (AID 1346987). Note: nearly all actives have a fitted effect of over 65% in size. The settings on record: KB-8-5-11 (P-gp overexpressing) viability, CellTiter-Glo, 72 h; series mostly up to 44.5 µM. In short, it runs like this:
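KB-8-5-11: colchicine-selected sub-line of KB-3-1 over-expressing P-gp; assay medium lacked colchicine. 72 h drug exposure at 37 degree C, CellTiter-Glo.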
Background: In qHTS, concentration-response curves come from the screen itself.
For `C=C1C(=O)OC2/C=C(\C)CC/C=C(\C(=O)O)CC/C=C(\C)CCC12` (centres undefined), the Potency entry is “inactive”.

With `O=C1NCc2nc3ccccc3c(=O)n2C1Cc1c[nH]c2ccccc12` (centres undefined), the Potency entry was “inactive”.

As to `CC(=O)O[C@H]1[C@H](Oc2ccccc2COC(=O)C2(O)C=CCCC2=O)O[C@H](CO)[C@@H](O)[C@@H]1O` (some centres undefined), the Potency entry is “inactive”.

Turning to `O=C1NC(Cc2ccc(O)cc2)C(=O)N2CCCC12` (centres undefined), the Potency result was “inactive”.

As to `Cc1nn(C)c(COc2ccc(N3CCN(S(=O)(=O)N(C)C)CC3)cc2)c1-c1cccc2c(CCCOc3cccc4ccccc34)c(C(=O)O)n(CCN3CCOCC3)c12`, the Potency entry was “inactive”.

On to `C(#Cc1cccc(CN2CCOCC2)c1)CCN1CCCCC1`, for which the Potency entry was “inactive”.

As for `CCc1cc2c(=O)c(-c3nc4ccccc4s3)coc2c(CN2CCCCC2)c1O`, the Potency entry is “inactive”.

Consider `COC(=O)C1C(CC(C)=O)C=CC(O)C12Oc1cc(C)cc(O)c1C2=O` (centres undefined), for which the Potency result was “inactive”.

As for `C/C=C/C=C/C=C/C(=O)O[C@@H]1[C@@H](OC)C2=C(C(=O)N(C(C)C(=O)O)C2)[C@@]2(C)CCCC(C)(C)[C@H]12` (some centres undefined), the Potency result was “inactive”.
